Experimental data published in PubChem BioAssay (Tox21).
Inconclusive results are not listed. The source made the active and inactive calls. Calls come from the whole dose curve.

Tests used:
[1] = biological target: Acetylcholinesterase (Homo sapiens) (UniProt P22303); experiment: Acetylcholinesterase (AChE) small molecule antagonists: colormetric cell-based qHTS assay (AID 1347395); note: nearly all actives have a fitted effect of over 30% in size
Procedure, shortened: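 AChE inhibition read colorimetrically via DTNB–thiocholine in SH-SY5Y cells. Compound 30 min, substrate 90 min, both 37 C.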

[2] = biological target: Acetylcholinesterase (Homo sapiens) (UniProt P22303); experiment: Acetylcholinesterase (AChE) small molecule antagonists: enzyme-based qHTS assay (AID 1347397); conditions: Potency: AChE enzyme activity inhibition; outcome: AChE enzyme activity inhibition; note: nearly all actives have a fitted effect of over 55% in size
Procedure, shortened: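 In this quantitative HTS, compounds from the Tox21 10K collection were preincubated 30 min at ambient temperature with recombinant human AChE dispensed at 50 mU/mL. Hydrolysis of acetylthiocholine was then followed for 10 min by DTNB colour development.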

[3] = biological target: Acetylcholinesterase (Homo sapiens) (UniProt P22303); experiment: Acetylcholinesterase (AChE) small molecule antagonists: fluorescence cell-based qHTS assay (AID 1347398); conditions: Potency: AChE activity; outcome: AChE activity; note: nearly all actives have a fitted effect of over 50% in size
Procedure, shortened: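 Cells (SH-SY5Y) attached overnight, were dosed with compound or DMSO vehicle for 30 min at 37 C, and then incubated 40 min at room temperature with acetylthiocholine and Thiolite Green; green fluorescence indexed AChE activity.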

[4] = biological target: Acetylcholinesterase (Homo sapiens) (UniProt P22303); experiment: Acetylcholinesterase (AChE) small molecule antagonists: enzyme-based qHTS assay with human liver microsomes (AID 1347399); conditions: Potency: qHTS inhibition; outcome: qHTS inhibition; note: nearly all actives have a fitted effect of over 60% in size
Procedure, shortened: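 Recombinant human AChE (50 mU/mL in the enzyme mix) and human liver microsomes (0.25 mg/mL final) were preincubated with compound and NADPH (0.25 mg/mL final) for 30 min at 37 C. Acetylthiocholine/DTNB was then added; thiocholine was read colorimetrically after 10 min at room temperature.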

Measured: Potency

Acetylcholinesterase (Homo sapiens), sequence (P22303 whole entry, looked up): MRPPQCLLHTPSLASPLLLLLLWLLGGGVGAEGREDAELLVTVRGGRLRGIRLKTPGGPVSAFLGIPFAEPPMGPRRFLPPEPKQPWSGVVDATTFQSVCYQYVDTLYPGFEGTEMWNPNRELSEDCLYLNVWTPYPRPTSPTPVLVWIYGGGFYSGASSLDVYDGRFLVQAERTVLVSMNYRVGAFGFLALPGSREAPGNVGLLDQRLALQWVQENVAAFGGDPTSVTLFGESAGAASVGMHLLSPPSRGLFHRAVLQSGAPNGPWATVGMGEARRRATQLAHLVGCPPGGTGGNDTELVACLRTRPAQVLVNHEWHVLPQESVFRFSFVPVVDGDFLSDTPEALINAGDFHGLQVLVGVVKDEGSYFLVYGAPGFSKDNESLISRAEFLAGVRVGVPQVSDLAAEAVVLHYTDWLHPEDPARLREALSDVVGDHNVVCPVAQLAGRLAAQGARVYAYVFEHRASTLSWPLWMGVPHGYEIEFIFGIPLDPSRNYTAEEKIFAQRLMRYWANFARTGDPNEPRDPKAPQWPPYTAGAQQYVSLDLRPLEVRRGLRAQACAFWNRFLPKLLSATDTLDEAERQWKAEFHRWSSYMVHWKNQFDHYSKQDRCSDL

CCCCCCCCCCCCCCC[C@H](O)[C@@H](N)CO
inactive: all assays above

CCOCC(C)O (stereo not drawn)
inactive: all assays above

CC1=C(O)C(=O)C(C)O1 (stereo not drawn)
inactive: all assays above

CC(=O)[C@H]1[C@H](C#N)C[C@H]2[C@@H]3CC=C4C[C@@H](O)CC[C@]4(C)[C@H]3CC[C@@]21C
inactive: all assays above

NCCC(O)(P(=O)(O)O)P(=O)(O)O
inactive: all assays above

CCCCCCCCCCCCCCCCOP(=O)([O-])OCC[N+](C)(C)C
inactive: all assays above

CC(C)CCOC(=O)c1ccc(N(C)C)cc1
inactive: all assays above

CCCC(CC)CCCCCCCN (stereo not drawn)
inactive: all assays above

S=c1[nH][nH]c(=S)s1
inactive: all assays above

OC[C@H]1O[C@@H]2O[C@H]3[C@H](O)[C@@H](O)[C@@H](O[C@H]4[C@H](O)[C@@H](O)[C@@H](O[C@H]5[C@H](O)[C@@H](O)[C@@H](O[C@H]6[C@H](O)[C@@H](O)[C@@H](O[C@H]7[C@H](O)[C@@H](O)[C@@H](O[C@H]8[C@H](O)[C@@H](O)[C@@H](O[C@H]9[C@H](O)[C@@H](O)[C@@H](O[C@H]1[C@H](O)[C@H]2O)O[C@@H]9CO)O[C@@H]8CO)O[C@@H]7CO)O[C@@H]6CO)O[C@@H]5CO)O[C@@H]4CO)O[C@@H]3CO
inactive: all assays above

CC(C)(C)OC(=O)c1ccc(O)cc1
inactive: all assays above

CCCCCCOC(=O)c1ccccc1O
inactive: all assays above

C1C[C@@H]2[C@H]3CC[C@H](C3)[C@@H]2C1
inactive: all assays above

CCC(C=O)CC
inactive: all assays above

Nc1ccccc1S(=O)(=O)c1ccccc1
inactive: all assays above

CCNC(=O)C1CC(C)CCC1C(C)C (stereo not drawn)
inactive: all assays above

O=C(O)C1CCC1
inactive: all assays above

O=C(O)c1c(Cl)cccc1Cl
inactive: all assays above

O=C1c2ccccc2C(=O)C1(O)O
inactive: all assays above

CN(C)C(=O)Nc1ccc(Oc2ccc(Cl)cc2)cc1
inactive: all assays above

c1cc2c3c(c1)ccc1cccc(c13)C2
inactive: all assays above

CC(CO)CO
inactive: all assays above

CC1(C)C(=O)N(Br)C(=O)N1Cl
inactive: all assays above

CC1=CC(=O)CC(C)(C)C1=O
inactive: all assays above

O=C(O)CNC(=O)c1ccccc1I
inactive: all assays above

CCOC(=O)Nc1ccc2c(c1)N(C(=O)CCN1CCOCC1)c1ccccc1S2
inactive: all assays above

COC(=O)[C@]1(C)CCC[C@@]2(C)[C@H]1CC=C1C=C(C(C)C)CC[C@@H]12
inactive: all assays above

O=C1CCCc2c1cc1ccc3cccc4ccc2c1c34
inactive: all assays above

Cc1nc([N+](=O)[O-])cn1-c1ccc([N+](=O)[O-])cc1
inactive: all assays above

O=C(CCOCCOCCOCCOCCC(=O)Nc1c(I)cc(I)c(C(=O)O)c1I)Nc1c(I)cc(I)c(C(=O)O)c1I
inactive: all assays above

CC(=O)CCC1=C(C)CCCC1(C)C
inactive: all assays above

COC(=O)c1ccccc1Cl
inactive: all assays above

NS(=O)(=O)c1ccccc1Cl
inactive: all assays above

CCOC(=O)c1ccccc1
inactive: all assays above

C=COCC1CCC(COC=C)CC1 (stereo not drawn)
inactive: all assays above

O=C1CCCCCCCCCCC(=O)OCCO1
inactive: all assays above

Cn1cnc2ncnc(N)c21
inactive: all assays above
